{"source": "paper PMC13494018", "data": [{"target": "PDL1, Q9NZQ7", "sequence (Q9NZQ7 whole entry)": "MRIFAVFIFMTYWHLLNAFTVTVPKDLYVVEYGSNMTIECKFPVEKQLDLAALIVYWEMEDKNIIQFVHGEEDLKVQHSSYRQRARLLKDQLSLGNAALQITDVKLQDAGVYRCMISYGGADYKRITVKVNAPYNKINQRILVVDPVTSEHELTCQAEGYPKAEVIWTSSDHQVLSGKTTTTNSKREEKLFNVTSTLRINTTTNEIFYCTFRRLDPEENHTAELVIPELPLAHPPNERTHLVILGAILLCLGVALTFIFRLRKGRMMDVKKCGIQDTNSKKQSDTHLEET", "values": [{"binder": "d8r1_design_ppi_705_dldesign_0_cycle1_af2pred (protein) MSKLTQAMLHYGRALAAAVALADDPEAAGKAVSAEMAEAAKVAAAGSPEVQKQALEAGEIIVEQIKKVNPEVGAKAAEAVKTTLAKL", "binding in a display sort": "not found (inactive)"}, {"binder": "d8r1_design_ppi_1356_dldesign_0_cycle0_af2pred (protein) SAELIAQTARAGAVMLAAGIAGTPEAAANAAAGTSLLLKAKAESTGSEELKALAERAAAAAATLKADPAAGRAALAALRDELEKLAK", "binding in a display sort": "not found (inactive)"}, {"binder": "d8r1_design_ppi_568_dldesign_0_cycle0_af2pred (protein) AGEALNLAARGLIAAGEAGDAEAAAQAAALLAKATAALAAGDEAAAKAYAAEAAAVADPEKAPEAEAVKAAAAA", "binding in a display sort": "not found (inactive)"}, {"binder": "d8r1_design_ppi_282_dldesign_0_cycle1_af2pred (protein) STDEELAAKAAALANLNKALAIATKFDPSVLADFKKIASLILDPNKKEEAVKLLNEKAKEAEAKDPAAGAALKAAAEEAKKI", "binding in a display sort": "not found (inactive)"}, {"binder": "d8r1_design_ppi_991_dldesign_0_cycle1_af2pred (protein) AEAARTAAIAKSIAGLAKLAEKAKDDKSVVRAAATAAAAAAAKDAALGKAAAERLKAAAEATPEEAIATLKAVAAEIAAAAAA", "binding in a display sort": "not found (inactive)"}, {"binder": "d8r1_design_ppi_1191_dldesign_0_cycle1_af2pred (protein) AKAELKKKAEEYEKLYNAAKAALDVALADPSFSKSAKKAIAQAQVDAAKKALEAAKAYDPSQAPYWQAKLDAAQAALDAI", "binding in a display sort": "not found (inactive)"}, {"binder": "d8r1_design_ppi_502_dldesign_0_cycle0_af2pred (protein) SFEEEKKKADEYMTKAAELAPPELKPAVQNMRDGILKAFEVSPKSALNLAKSALRWVKKHGSEEAAKEMEKALEHLEKAAE", "binding in a display sort": "not found (inactive)"}, {"binder": "d8r1_design_ppi_820_dldesign_0_cycle1_af2pred (protein) AAEAQALLQTFEANVEGAKMMGEASSLPALVRYHAITKTSATLAARAKELGLEEAAAQIEARGKELAAEAKAGLEKELAA", "binding in a display sort": "not found (inactive)"}, {"binder": "d8r1_design_ppi_750_dldesign_0_cycle1_af2pred (protein) SRLEEARAIAERAAAEAAAAGNVAEAVAIAQRGAAEVVRTLSPEPVEAKAEVLAHHAELAQAVIDALTAAE", "binding in a display sort": "not found (inactive)"}, {"binder": "d8r1_design_ppi_1247_dldesign_0_cycle0_af2pred (protein) SSDKENSKLIREAMKVIGETLAAARAAVAAGDLEAARAAVAEGVARLEEMAEKSKDEATRETLLRMAEALRAQGAKILA", "binding in a display sort": "not found (inactive)"}, {"binder": "d8r1_design_ppi_286_dldesign_0_cycle0_af2pred (protein) SNEENAENLRLAGRAIEGVAESASAKQTADHLNNVATAAAKIDAETGKKLKAIGEEVLKTGDAKEGGEKAKKVLEEAAEKFK", "binding in a display sort": "not found (inactive)"}, {"binder": "d8r1_design_ppi_43_dldesign_0_cycle0_af2pred (protein) MEALERASRVLAEAARLAMKNPAYAPAFAEVAAAYRETIAAYKESPEAAKEAAERLEKLAAERIAAAKAAL", "binding in a display sort": "not found (inactive)"}, {"binder": "d8r1_design_ppi_442_dldesign_0_cycle1_af2pred (protein) DAAAVAAIAAAAAEAAGLYVRGRAASSKDPAEAKKYYAEADALVAAMLAAGAATSPAVAAAAAAAAATVAATRAALDAIKA", "binding in a display sort": "not found (inactive)"}, {"binder": "d8r1_design_ppi_1486_dldesign_0_cycle1_af2pred (protein) MKELEEAKKEAEKAREELLKAAKEAAKVDPTVATGANNAAEGAKVLIESGSLGAARAGKAIAEAALKKAQAVLDAAQKA", "binding in a display sort": "not found (inactive)"}, {"binder": "d8r1_design_ppi_257_dldesign_0_cycle1_af2pred (protein) DEKDTATAEALGAISRAIAAAKALAATGDPEEAARLAEAARAAIAEALELAKKTTPSSQAAIEVAAARARAALDAALAKQAARAAA", "binding in a display sort": "not found (inactive)"}, {"binder": "d8r1_design_ppi_198_dldesign_0_cycle1_af2pred (protein) AAAALQAAAAAAAARLEKLAEEAAADPRLAPAAAAARAAAAQARANPAIAAQLAANTEAFVATYRAAVEEK", "binding in a display sort": "not found (inactive)"}, {"binder": "d8r1_design_ppi_786_dldesign_0_cycle1_af2pred (protein) SEEKEKLKKLAEKARAGAEAAKADPSKAAEYGKEAYELAKEALPESIAELFKKAVEKNPVSGLAFLAAYAKYKAES", "binding in a display sort": "not found (inactive)"}, {"binder": "d8r1_design_ppi_487_dldesign_0_cycle0_af2pred (protein) AAAEAAKAALAAEGERLLEEAERNLKIAKEGNGEEAAKASRNTLLNLAELTKLADEAAAADPAAGKVGAELLARLREILREIEAVNLA", "binding in a display sort": "not found (inactive)"}, {"binder": "d8r1_design_ppi_493_dldesign_0_cycle1_af2pred (protein) SDARIAGAVAIMRLGAADADAATGAALREVGAAFAVSPEAGVAKAAELAAALAAARTPAAAAAGAARLAAATALGVAIAAAGA", "binding in a display sort": "not found (inactive)"}]}]}
